# Compound activity (PubChem BioAssay)
# Rows were chosen to be rich in hits. Some 7.6% of all compounds tested hit in one or more screens of this group.
# KCNH2 3.1 inh: blocks the human KCNH2 3.1 channel isoform | activity change, % (tested at about 1.8 µM) | U2OS KCNH2 3.1, thallium flux FluxOr; stronger effect = lower value | hit rate 0.95% among 340,000;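 active means maximum activity change below -70%; inconclusive means maximum activity change from -70% to -50%; inactive means maximum activity change above -50%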;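 further: thallium influx rate constant from kinetic fluorescence after stimulation buffer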
#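 Thallium flux via FluxOr fluorescence (Red40 quencher, 45 min loading) in U2OS cells virally expressing the KCNH2 3.1 isoform (1.77 x 10^8 /mL virus, overnight at 37 C). Rate constants from 2-min kinetic reads post-stimulation, normalised to positive and negative controls.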
# SW480 rereplic: inducers of DNA re-replication in SW480 colon cancer cells; hit rate 1.8% among 340,000; SW480 DNA re-replication, Hoechst DNA content imaging, 48 h; Potency, µM (series often up to 46.1 µM), hits mostly activators; AID 624297; further: nearly all actives have a fitted effect of over 55% in size
#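 Cells (250 per well) received 23 nL compound or DMSO by pin tool and were kept 48 hr at 37 C, 5% CO2. Nuclei were then stained with Hoechst for 40 min and scanned for DNA content.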
# MCF10A rereplic: inducers of DNA re-replication in MCF 10A breast cells. MCF 10A DNA re-replication, Hoechst nuclear intensity, 48 h. Potency, µM (highest dose often 46.1 µM), usual class: activators. hit rate 2.9% among 350,000. AID 624296; further: nearly all actives have a fitted effect of over 50% in size
# KCNH2 WT inh: inhibitors of human wildtype KCNH2 potassium channel; activity change, % at 1.84 µM; U2OS, BacMam KCNH2, thallium flux FluxOr; stronger effect = lower value; hit rate 0.37% among 340,000; AID 720551;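 active means maximum activity change below -70%; inconclusive means maximum activity change between -70% and -50%; inactive means maximum activity change above -50%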
#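 U2OS cells transduced with wild-type KCNH2 virus are loaded with FluxOr dye for 45 min, and thallium flux is measured in kinetic reads before and after stimulation buffer. Rate constants are normalized to DMSO controls.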
# KB-V1 cytotox: kills drug-selected multidrug resistant KB-V1 cells. hit rate 3.4% among 400,000. AID 1347076. KB-V1 MDR cells viability, CellTiter-Glo, 72 h. Potency, µM (series often up to 46.1 µM), most hits filed as cytotoxic; further: nearly all actives have a fitted effect of over 60% in size
#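 In this primary screen, KB-V1 cells overexpressing P-gp are incubated with library compounds (lowest to highest concentration) for 72 h at 37 degrees C before a luminescent ATP viability read.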
# KB-3-1 cytotox: KB-3-1 parental cell cytotoxicity | Potency, µM (titrated, usually from 46.1 µM), actives largely listed as cytotoxic | AID 1347075 | hit rate 1.4% among 400,000 | KB-3-1 viability, CellTiter-Glo ATP luminescence, 72 h; further: nearly all actives have a fitted effect of over 60% in size
#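 Parental KB-3-1 viability, qHTS format: 72 h compound exposure, 37 °C; CellTiter-Glo; media-only wells and DMSO plates as controls; concentration-effect fits on corrected data.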
# Numbers stand for hits; - = inactive; ? = inconclusive; . = no result given. Unless noted, the call rests on the fitted dose curve; in most records, active means well fitted curve in the direction sought with a large enough effect; inconclusive means small, poorly fitted or top-dose-only effect, or another doubt; inactive means no such curve, though single readings can be large; an effect the other way counts as inactive or inconclusive.
SMILES,KCNH2 3.1 inh,SW480 rereplic,MCF10A rereplic,KCNH2 WT inh,KB-V1 cytotox,KB-3-1 cytotox
CSc1ccc(CN(C)C(=O)c2cccc(S(=O)(=O)N3CCN(Cc4ccccc4)CC3)c2)cc1,-,-,-,-122,?,?
O=C(NCCC1CCCCN1S(=O)(=O)c1cccs1)C(=O)Nc1cccc(F)c1 (configuration not stated),-,-,?,-,16µM,-
CC(=O)Nc1c(Cl)cc(Cl)c2c1Cc1cc(Cl)ccc1-2,-,-,-,-,-,-
Cc1ccc(NC(=O)CSc2nnc(-c3ccncc3)n2C)cc1S(=O)(=O)N1CCOCC1,-,-,-,-,-,-
CCc1ccc(CNC(=O)C2Cc3cc(S(=O)(=O)N4CCCC4)ccc3N2C(C)=O)cc1 (configuration not stated),-,-,-,-,-,-
NC(N)=N/N=C/c1cc([N+](=O)[O-])ccc1O,-,.,-,-,-,-
O=[N+]([O-])c1cc(/C=N/n2cnnc2)ccc1N1CCCC1,-,-,-,.,2.6µM,-
CCCN1C(=O)c2ccccc2NC1c1ccc(OC)c(COc2ccc([N+](=O)[O-])c(C)c2)c1 (configuration not stated),.,.,.,.,-,-
CS(=O)(=O)N(CC(=O)N1CCCC1)c1ccc(OCc2ccccc2)cc1,-,-,-,-,15µM,?
CCN(C1CCCCC1)S(=O)(=O)c1ccc(S(=O)(=O)NCc2ccncc2)cc1,-,-,-,-,7.3µM,-
O=c1[nH]c2cc([N+](=O)[O-])c([N+](=O)[O-])cc2[nH]c1=O,-,6.5µM,-,.,-,-
Cc1cccc2cc3c(N)c(C#N)sc3nc12,-,?,?,-,1.46µM,?
CCOc1ccc(Nc2nc(N)nc(CCl)n2)cc1,-,?,?,-,-,13µM
O=C(NC(Cc1c[nH]c2ccccc12)C(=O)O)c1cccs1 (configuration not stated),-,-,-,-,-,-
Oc1ccccc1N=Nc1ccccc1O,-,?,-,-,?,7.31µM
CC1CC(C)CN(CCOc2ccc(Br)cc2)C1 (configuration not stated),-96.4,-,?,-,?,-
C/C(CC(=O)Nc1ccc(OCc2ccccc2)cc1)=N\NC(=O)C(=O)Nc1ccc(C)c(Cl)c1,-,-,10µM,-,-,?
CCCOc1ccc(F)cc1-c1cc(C(=O)NCCOC)[nH]n1,.,.,.,.,-,-
c1ccc(CNc2nc(-c3ccccc3)nc3ccccc23)cc1,-,-,-,-,?,-
CCOC(=O)c1c(NC(=O)CSc2nc3ccccc3s2)sc(C(C)=O)c1C,-,-,-,-,21µM,-
COC(=O)Nc1ccc2ccc3c(NC(=O)OC)ccc4ccc1c2c43,-,?,21µM,-,.,.
OCCN1CCN(CCCN2c3ccccc3C=Cc3ccccc32)CC1,.,?,-,.,.,.
Cc1noc(C)c1C(=O)OCC(=O)Nc1cccc(S(=O)(=O)N(C)C)c1,-,-,-,-,-,-
COc1ccccc1Nc1nc(-c2c(C)nc3ncccn23)cs1,-,?,-,-,7.3µM,?
Cc1c(C(=O)N2CCN(CCc3ccccn3)CC2)oc2ccc(Cl)cc12,-103,-,-,-,-,-
O=C(NC(=S)N(CCc1ccccc1)CCc1ccccc1)c1ccco1,-,?,-,-123.1,6.51µM,?
O=C(Nc1ccccc1)c1ccc(Br)c(S(=O)(=O)N2CCCCC2)c1,.,.,.,.,-,?
